# From PubChem BioAssay AID1285 (Columbia University Molecular Screening Center, 2008)
# In all, about 190,000 compounds went through this assay and about 1,600 (0.84%) were called active. What follows is part of a selection rich in actives, with near analogues and random picks from the rest. Values without a mark were called inactive.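 Rule for the calls: active = inhibition above a set limit, derived from the sample mean plus 3 SD (cut at about 45% in these data); inconclusive = one replicate passes the limit while the other fails; inactive = the rest.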
# Assay: inhibitors of APP translation via 5'UTR reporter, primary screen, APP 5'UTR luciferase, SH-SY5Y cells (AID 1285)
# Conditions: SH-SY5Y APP 5'UTR-luciferase reporter, luminescence; at 2 µM; hits give high values
row,Compound,inhibition
1,COc1ccc(C(=O)C[n+]2ccc(N)c(C)c2C)cc1,6.8%
2,CCNC(=O)CCc1nc(-c2ccc(C(C)(C)C)cc2)no1,51.8% (active)
3,COC(=O)CNC(=O)c1ccccc1F,-10.5%
4,COc1ccc(O)c(C(=O)c2cnc3c(c2)c(-c2ccc(F)cc2)c(C#N)c(=O)n3C)c1,-3.8%
5,Cc1ccc(C2CC(=O)NC(SCC(=O)OCc3ccccc3)=C2C#N)o1 (stereo not given),18%
6,O=C(N/N=C/c1ccc2c(c1)OCO2)c1ccc(Cn2cc([N+](=O)[O-])cn2)o1,-17.9%
7,C[N+]1(CC(O)COc2ccccc2)CCN(C(=O)c2ccc([N+](=O)[O-])cc2)CC1 (stereo not given),0.3%
8,CCCn1c(N)c(C(=O)CSc2nc3ccccc3c(=O)n2-c2ccc(OC)cc2)c(=O)[nH]c1=O,-3.9%
9,O=C(Cc1cccs1)N/N=C/c1ccc(OCc2ccccc2)cc1,5.4%
10,Cc1c(/C=N/N2C(=O)C3C4C=CC(C4)C3C2=O)c2ccccc2n1C (stereo not given),13.8%
11,CC(C)(C)NC(=O)NC(=O)COC(=O)CCC1CCCCC1,61.5% (active)
12,O=C(COc1cc(Cl)c(Cl)cc1Cl)NCCc1ccccn1,1.4%
13,COc1ccc(C)c(Cn2c(-c3nonc3N)nc3ccccc32)c1,90.7% (active)
14,CC(=O)N1c2ccccc2N(Cc2ccc([N+](=O)[O-])cc2)C(=O)C1(C)C,-12.9%
15,CSc1nc(C)cc(SC(C(C)=O)C(=O)Nc2ccccc2)n1 (stereo not given),-17.5%
16,Cc1ccc(OCC(=O)N/N=C\c2ccco2)c(C)c1,-0.4%
17,CCOC(=O)c1ccccc1NS(=O)(=O)c1ccc(OC)cc1,-5.3%
18,Cc1ccccc1C1CC(c2cccs2)=NN1S(C)(=O)=O (stereo not given),17.8%
19,CCN(CC)c1ccc(NC(=O)c2ccc(Cl)nc2)cc1,66.1% (active)
20,C[C@@H]1C[C@@H]2O[C@H]2/C=C\C=C\C(=O)Cc2c(Cl)c(O)cc(O)c2C(=O)O1,95% (active)
21,COc1ccc(N2CCN(C(=O)c3ccc4c(Cl)c5c(nc4c3)CCCC5)CC2)cc1,-5.5%
22,C/C(Cn1nnc2ccccc21)=N\OC(=O)c1cc(F)c(F)cc1Cl,-4.6%
23,COc1cc(OC)cc(C(=O)N[C@H](C(=O)OCC(=O)NC(C)c2ccccc2)C(C)C)c1 (stereo not given in full),14.5%
24,CCN(C(=O)CN1CCN(Cc2ccccc2)CC1)c1c(N)n(Cc2ccccc2)c(=O)[nH]c1=O,-17.3%
25,CC(C)(C)NC(=O)C(=O)NCc1ccncc1,-1.4%
26,CCOC(=O)CN/C=C(\C#N)c1ccc(F)cc1,-29.3%
27,Cc1[nH]c2ccccc2c1-c1ccc(Cl)nn1,5.5%
28,Cc1ccc(CCN2CC(C(=O)O)CC2=O)cc1 (stereo not given),-6.2%

row,Compound,inhibition
1,CCOC(=O)N1CCN(C(=O)COc2ccc(Br)cc2)CC1,-13.6%
2,COC(=O)C1=C(C)NC(=O)CC1c1ccccc1OC (stereo not given),-15.8%
3,O=C(CCc1n[nH]c(=O)[nH]c1=O)N/N=C/c1ccc(Br)o1,-6.1%
4,COc1ccc(CC(=O)N/N=C(\C)c2ccccn2)cc1,23.4%
5,CSc1ccc(C(=O)C2CCCN(C(=O)c3ccc(C)nc3)C2)cc1 (stereo not given),-16.6%
6,O=C(COc1ccccc1F)NC1CC1,-9.1%
7,O=C(Nc1ccc2c(c1)OCO2)c1sc2cc(Cl)ccc2c1Cl,-85%
8,Nc1nonc1-n1nnc(C(=O)N/N=C/c2cc(Br)ccc2O)c1CSC1=NCCS1,54.3% (active)
9,COC(=O)c1cc2c(ccn2C)n1C,-10.6%
10,Cc1ccccc1CCN(CC(=O)NC1CCCCC1)C(=O)c1csnn1,11.3%
11,O=C(O)c1ccc(N/N=C/c2cn(-c3ccccc3)nc2-c2cccs2)cc1,-140%
12,Clc1ccc(N/N=C/c2cccs2)nn1,-17.2%
13,Cc1cc(Oc2ccc(Cl)cc2)nc(SCC(=O)c2ccccc2)n1,-11.5%
14,C/C(=N\NC(=O)Cc1ccc(Cl)cc1)c1ccccn1,58.9% (active)
15,COc1cc2nc(CN(C)Cc3ccc(F)cc3)[nH]c(=O)c2cc1OC,-10.3%
16,COc1cccc2c(N/N=C/c3ccco3)cc(C)nc12,-4.8%
17,COc1ccccc1CNC(=O)COc1ccc(C)nc1[N+](=O)[O-],-13.3%
18,Cc1cc(C)c(S(=O)(=O)N2CCOCC2)cc1C,10.3%
19,CCOC(=O)c1ccc(N2C(=O)CC(N3CCN(C(=O)c4ccccc4)CC3)C2=O)cc1 (stereo not given),-5.3%
20,O=C(Nc1ccnc(-c2ccncc2)n1)c1cccs1,5.8%
21,OCCC1CN(Cc2cccc(O)c2)CCN1CCc1ccccc1 (stereo not given),1%
22,C=CCn1c(SCC(=O)Nc2nc3ccccc3s2)nnc1-c1ccccc1O,0.7%
23,COc1ccc(CCNC(=O)CC2SC(=Nc3cc(C)cc(C)c3)NC2=O)cc1OC (stereo not given),2.9%
24,CCOc1ccc(N2CC(C(=O)NCCN3C(=O)S/C(=C\c4cccnc4)C3=O)CC2=O)cc1 (stereo not given),-6%
25,COc1ccccc1C1C2=C(COC2=O)Nc2cc3c(cc21)OCO3 (stereo not given),94.5% (active)
26,O=C(CC(NC(=O)c1ccccc1)c1ccccc1)Nc1ccc(F)c(F)c1 (stereo not given),24.2%
27,CCCOC(=O)c1[nH]c2c(c1C)C(=O)CC(c1cccs1)C2 (stereo not given),92% (active)
